Test results from PubChem BioAssay (Tox21).
Records with an inconclusive call do not appear. Active and inactive are the calls of the source. Unless noted, calls follow the shape of the dose curve; as a rule, active = well fitted curve in the direction sought with a large enough effect in the repeat runs; inconclusive = weak or mixed curves; inactive = no such curve, though single readings can be large; an effect the other way counts as inactive or inconclusive.

Key:
[1] = qHTS assay for small molecule agonists of the p53 signaling pathway (AID 651631; calls by dose curve; also: nearly all actives have a fitted effect of over 15% in size)
In short: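 HCT-116 cells carrying a beta-lactamase reporter under p53 response elements were dosed with compound for 16 h at 37 °C. LiveBLAzer B/G FRET substrate was then added for 2 h at room temperature, and fluorescence intensity was read to detect pathway agonism.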

[2] = qHTS assay for small molecules that induce genotoxicity in human embryonic kidney cells expressing luciferase-tagged ATAD5 (AID 651632); also: nearly all actives have a fitted effect of over 15% in size
In short: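 Test compounds were delivered by pin tool onto HEK293T reporter cells (2,000/well) expressing ATAD5 fused to luciferase. After 16 hr at 37C, 5% CO2, Amplite was added for 30 min at room temperature and luminescence was measured.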

[3] = qHTS assay for small molecule agonists of the p53 signaling pathway - cell viability (AID 651633; calls by dose curve;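 also: p53RE-bla HCT reporter cells with a stable beta-lactamase p53 reporter; series mostly up to about 83 µM; nearly all actives have a fitted effect of over 30% in size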)
In short: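 p53RE-bla cells, seeded at 4,000 per well and rested 5 h at 37 C/5% CO2, received compounds in DMSO for 16 h at 37 C. CellTiter-Glo was then added, and luminescence was read after 30 min at room temperature to gauge cytotoxicity.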

[4] = qHTS assay for small molecules that induce genotoxicity in human embryonic kidney cells expressing luciferase-tagged ATAD5 - cell viability (AID 651634; calls by dose curve; also: nearly all actives have a fitted effect of over 25% in size)
In short: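 Quantitative high-throughput format. HEK293T cells expressing ATAD5 fused to luciferase were plated at 2,000 cells/well and treated 15.5 hr with compound versus DMSO. Viability was determined by fluorescent live-cell protease substrate, 30 min at 37C.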

[5] = qHTS assay for small molecule disruptors of the mitochondrial membrane potential - cell viability (AID 720634; calls by dose curve;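 also: human HepG2 liver cancer cells; series mostly up to about 83 µM; nearly all actives have a fitted effect of over 20% in size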)
In short: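 Same-well counter-screen: following the MMP dye addition, CellTiter-Glo was added to 1 hr compound-treated HepG2 cells and luminescence read after 30 min at room temperature.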

[6] = qHTS assay to test for compound auto fluorescence at 590 nm (red) in HepG2 cells (AID 720674)
In short: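 Compound auto-fluorescence is scored relative to Rose Bengal sodium, measured at 540/590 nm in live HepG2 cultures after 1 hr compound contact (37 C, 5% CO2).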

[7] = qHTS assay to test for compound auto fluorescence at 460 nm (blue) in HEK293 cells (AID 720678)
In short: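 Intrinsic compound fluorescence is recorded in live HEK293 cultures after overnight incubation at 37C, 5% CO2, using excitation 405 nm and emission 460 nm. Values are referenced to triamterene.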

[8] = qHTS assay to test for compound auto fluorescence at 590 nm (red) in HEK293 cells (AID 720679)
In short: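 Red autofluorescence, HEK293 cells: 2,000 cells/well; attach 4-5 hr 37C; add 23 nL cpd or DMSO; incubate o/n 37C 5% CO2; read Ex540/Em590; Rose Bengal sodium reference.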

[9] = qHTS assay to test for compound auto fluorescence at 535 nm (green) in HepG2 cells (AID 720675)
[10] = qHTS assay for small molecule disruptors of the mitochondrial membrane potential (AID 720635)
In short: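 HepG2 cells (2,000/well) attached overnight at 37C, then took compound for 1 hr at 37C, 5% CO2. Mito-MPS dye was added for 30 min; fluorescence was read at 490/535 nm (monomers) and 540/590 nm (aggregates).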
% is scaled to controls: 0 for no effect and ±100 for the full control effect.

C=C[Si](OC(=C)C)(OC(=C)C)OC(=C)C
inactive: outcome [1] | Potency [2] | outcome [3] | Potency [4] | Potency [5] | outcome [6] | outcome [7] | outcome [8]

CC(=O)Nc1ccc(S(N)(=O)=O)cc1
inactive: outcome [1] | Potency [2] | outcome [3] | Potency [4] | Potency [5] | outcome [6] | outcome [9] | outcome [7] | outcome [8]

Cc1ccc(Cl)cc1Cl
inactive: outcome [1] | Potency [2] | outcome [3] | Potency [4] | Potency [5] | outcome [6] | outcome [7] | outcome [8]

CCCCC/C=C\CCC=O
inactive: outcome [1] | Potency [2] | outcome [3] | Potency [4] | Potency [5] | outcome [6] | outcome [9] | outcome [7] | outcome [8]

Nc1ccccc1S(=O)(=O)O
inactive: outcome [1] | Potency [2] | outcome [3] | Potency [4] | Potency [5] | outcome [6] | outcome [9] | outcome [7] | outcome [8]

ClC(Cl)(Br)Br
inactive: outcome [1] | Potency [2] | outcome [3] | Potency [4] | Potency [5] | outcome [6] | outcome [9] | outcome [7] | outcome [8]

NC(=O)COCCN1CCN(C(c2ccccc2)c2ccc(Cl)cc2)CC1 (configuration not stated)
inactive: outcome [1] | Potency [2] | outcome [3] | Potency [4] | Potency [5] | outcome [6] | outcome [9] | outcome [7] | outcome [8]

CC(=O)c1ccccc1O
inactive: outcome [1] | Potency [2] | outcome [3] | Potency [4] | Potency [5] | outcome [6] | outcome [9] | outcome [7] | outcome [8]

CC1(C)CO[C@@H](CC(=O)O)CN1
inactive: outcome [1] | Potency [2] | outcome [3] | Potency [4] | Potency [5] | outcome [6] | outcome [9] | outcome [7] | outcome [8]

COc1nc(N)nc2c1ncn2[C@@H]1O[C@H](CO)[C@@H](O)[C@@H]1O
inactive: outcome [1] | Potency [2] | outcome [3] | Potency [4] | Potency [5] | outcome [6] | outcome [9] | outcome [7] | outcome [8]

CCC(C)S (configuration not stated)
inactive: activation [1] -2.85% [at 3.72 µM] | activation [2] 1.12% [at 3.63 µM] | activity change, negative = cytotoxicity [3] -9.49% [at 3.63 µM] | activity, negative = cytotoxicity [4] -7.36% [at 3.63 µM] | activity change, negative = cytotoxicity [5] 9.33% [at 3.63 µM] | fluorescence, relative to Rose Bengal [6] -0.0609% [at 3.72 µM] | fluorescence, % of fluorescein control [9] -0.0052% [at 3.72 µM] | fluorescence, % of triamterene [7] 0.0233% [at 3.72 µM] | fluorescence, % of fluorescent control [8] 0.243% [at 3.72 µM]

CC(=O)CC(C)(C)C1CCCCC1
inactive: outcome [1] | Potency [2] | outcome [3] | Potency [4] | Potency [5] | outcome [6] | outcome [7] | outcome [8]

COC(=O)c1ccc(C)cc1C1=NC(C)(C(C)C)C(=O)N1 (configuration not stated)
inactive: outcome [1] | Potency [2] | outcome [3] | Potency [4] | Potency [5] | outcome [6] | outcome [7] | outcome [8]

Cc1cc2c(cc1S(N)(=O)=O)S(=O)(=O)CCC2
inactive: outcome [1] | Potency [2] | outcome [3] | Potency [4] | Potency [5] | outcome [6] | outcome [7] | outcome [8]

COC(C)(C)CCCC(C)CC=O (configuration not stated)
inactive: outcome [1] | Potency [2] | outcome [3] | Potency [4] | Potency [5] | outcome [6] | outcome [9] | outcome [7] | outcome [8]

COc1ccc2c(c1)c(CC(=O)OCC(=O)O)c(C)n2C(=O)c1ccc(Cl)cc1
inactive: outcome [1] | Potency [2] | outcome [3] | Potency [4] | Potency [5] | outcome [6] | outcome [9] | outcome [7] | outcome [8]

COC(=O)NN
inactive: outcome [1] | Potency [2] | outcome [3] | Potency [4] | Potency [5] | outcome [6] | outcome [7] | outcome [8]

NC(=O)c1ccc([N+](=O)[O-])cc1
inactive: outcome [1] | Potency [2] | outcome [3] | Potency [4] | Potency [5] | outcome [6] | outcome [9] | outcome [7] | outcome [8]

CCN1CCC[C@H]1CNC(=O)c1c(O)c(Cl)cc(Cl)c1OC
inactive: outcome [1] | Potency [2] | outcome [3] | Potency [4] | Potency [5] | outcome [6] | outcome [9] | outcome [7] | outcome [8]

C1CN(CCOCCN2CCOCC2)CCO1
inactive: outcome [1] | Potency [2] | outcome [3] | Potency [4] | Potency [5] | outcome [6] | outcome [9] | outcome [7] | outcome [8]

CN(C)CCCNCCCN(C)C
inactive: outcome [1] | Potency [2] | outcome [3] | Potency [4] | outcome [6] | outcome [9] | outcome [7] | outcome [8]

O=C(CCCN1CCC(O)(c2cccc(C(F)(F)F)c2)CC1)c1ccc(F)cc1
inactive: outcome [1] | Potency [2] | outcome [3] | Potency [4] | Potency [5] | outcome [6] | outcome [9] | outcome [7] | outcome [8]

CN(C(=O)c1c(O)c2ccccc2n(C)c1=O)c1ccccc1
inactive: outcome [1] | Potency [2] | outcome [3] | Potency [4] | Potency [5] | Potency [10] | outcome [6] | outcome [7] | outcome [8]

CCCN1CCCC[C@H]1C(=O)Nc1c(C)cccc1C
inactive: outcome [1] | Potency [2] | outcome [3] | Potency [4] | Potency [5] | outcome [6] | outcome [7] | outcome [8]

Nc1nc2c(ncn2COC(CO)CO)c(=O)[nH]1
inactive: outcome [1] | Potency [2] | outcome [3] | Potency [4] | outcome [6] | outcome [9] | outcome [7] | outcome [8]

CCOC(=O)CCC(C)=O
inactive: outcome [1] | Potency [2] | outcome [3] | Potency [4] | Potency [5] | outcome [6] | outcome [9] | outcome [7] | outcome [8]

C[C@@H]1CCN(C(=O)[C@H](CCCN=C(N)N)NS(=O)(=O)c2cccc3c2NC[C@H](C)C3)[C@@H](C(=O)O)C1
inactive: outcome [1] | Potency [2] | outcome [3] | Potency [4] | Potency [5] | outcome [6] | outcome [7] | outcome [8]

CC/C=C\CCOC(C)=O
inactive: outcome [1] | Potency [2] | outcome [3] | Potency [4] | Potency [5] | outcome [6] | outcome [9] | outcome [7] | outcome [8]
